INS promoter inh: TRM-6 insulin promoter activity inhibition; TRM-6 cells (human fetal islet line), insulin promoter-eGFP reporter, imaging; reporter expression induced with tamoxifen; inhibition, % at 2 µM; 130,000 compounds, 0.9% hits;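 active means inhibition above the mean plus 3 SD, with well images judged a real hit on visual review, cut at about 60% in these data, passing the limit was not always enough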
bCat KO growth: beta-catenin-lacking colon tumor cell growth suppression; HCT116 beta-catenin knockout viability, CellTiter-Glo, 60 h; stronger effect = lower value; viability, % at 10 µM; 140,000 compounds, 1.5% hits; AID 818;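 active means viability at or under a set limit, the compound median less 4 SD, cut at about 6% in these data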
p97 ATPase inh: blocks human p97 ATPase activity; P55072; recombinant p97 ATPase, Kinase-Glo ATP luminescence, 3 h; inhibition, % at 8 µM; 220,000 compounds, 0.42% hits; in the data active means inhibition above about 15%
Lmaj promast: Leishmania major promastigote growth inhibition. 200,000 compounds, 9% hits. AID 1063. Leishmania major promastigotes, resazurin fluorescence viability. inhibition, % at 10 µM; in the data active means inhibition above about 50%;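 further: promastigotes grown with compound for 44 hours at 28 °C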
PTEN del growth: growth suppressors of cells with PTEN tumor suppressor deletion; HCT116 PTEN-null viability, CellTiter-Glo, 60 h; stronger effect = lower value; viability, % at 10 µM; 140,000 compounds, 1.2% hits; AID 827;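 active means viability at or below a set limit, 4 SD under the median of all tested compounds, cut at about 3.7% in these data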;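 further: PTEN knockout HCT116 line with beta catenin targeted HCT116 as companion control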
ROMK primary: human ROMK K+ channel modulation, primary screen. 130,000 compounds, 2% hits. B-score at 10 µM. Tet-inducible ROMK, thallium flux fluorescence; actives lie on both sides. P48048. AID 1918;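 active means signal ratio slope over the read window, or its plate-corrected B-score, at least 3 SD from the plate mean, either direction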;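 further: B-score of the F/F0 ratio slope over 7 to 12 s after thallium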
Target sequence (P48048 whole entry, looked up): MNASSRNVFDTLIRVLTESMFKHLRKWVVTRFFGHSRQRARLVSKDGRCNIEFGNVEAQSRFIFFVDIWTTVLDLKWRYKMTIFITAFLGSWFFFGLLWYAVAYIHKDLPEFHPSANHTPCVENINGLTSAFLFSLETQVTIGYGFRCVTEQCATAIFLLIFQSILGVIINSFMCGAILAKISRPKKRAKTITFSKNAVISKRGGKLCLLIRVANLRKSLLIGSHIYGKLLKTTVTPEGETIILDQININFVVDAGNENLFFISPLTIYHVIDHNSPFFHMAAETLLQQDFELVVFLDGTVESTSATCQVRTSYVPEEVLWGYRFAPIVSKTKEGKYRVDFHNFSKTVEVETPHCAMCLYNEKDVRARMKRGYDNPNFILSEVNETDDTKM
Hits are given with their value; . = inactive; / = no result shown. Most compounds without a hit are left out; they make up all but 10% or so of the library.

SMILES | INS promoter inh | bCat KO growth | p97 ATPase inh | Lmaj promast | PTEN del growth | ROMK primary
Nc1nonc1-c1nc2ccccc2n1CC(=O)N/N=C/c1ccc(-c2cccc(C(=O)O)c2)o1 | . | / | . | . | / | .
O=C(Nc1ncccn1)c1ccc([N+](=O)[O-])o1 | / | / | . | . | / | .
CCOC(=O)c1cnc(-c2ccccc2O)nc1Cl | / | / | . | . | / | .
CN1CCCCCC1C(=O)N1CCC(N2CCC(C(=O)N3CCOCC3)CC2)CC1 (stereo unspecified) | / | / | . | . | / | .
CCC1CCCCN1Cc1ccc(CNS(=O)(=O)c2ccc3c(c2)oc(=O)n3C)o1 (stereo unspecified) | . | . | . | 98 | . | .
CCCn1c(CNc2ccccc2O)nc2ccccc21 | . | . | . | 82 | . | /
O=C(Cn1nnc2ccccc2c1=O)NCC1CCC(C(=O)O)CC1 (stereo unspecified) | / | / | . | / | / | /
COc1ccc(CC(=O)Nc2cccc(S(=O)(=O)N3CCCCCC3)c2)cc1OC | . | . | . | 84.3 | . | .
CC1CCCCN1c1nc2nonc2nc1N1CCCCC1C (stereo unspecified) | . | . | . | . | . | .
CCn1c(SCC(=O)Nc2nc(C)c(C)s2)nc2cccnc21 | . | . | . | 92 | . | .
COC(=O)Cn1c(C)c(C#N)c2ccccc21 | . | . | . | . | . | /
COC(=O)C1=C(C)N(C)C(=O)/C1=C\c1ccco1 | / | . | . | . | . | .
O=C(C[n+]1cc(-c2ccc(Cl)cc2)n2c1CCC2)Nc1nc(-c2ccccc2)cs1 | / | / | . | / | / | /
Cc1ccc2nc(-c3cccnc3)c(NC3CCCCC3)n2c1 | . | . | . | 88 | . | .
Cc1ccc(/C=C/C(=O)c2nc3ccccc3[nH]2)cc1 | / | 2.5 | . | 98 | 2.7 | .
Cc1cccc(NC(=S)N2CCN(c3cc(C)ccc3C)CC2)c1 | . | . | . | 80 | . | .
CCCCOc1ccc(C)cc1CN(CCO)CCO | . | . | . | . | . | .
O=C(NCc1cccnc1)C(=O)NCC(c1ccco1)N1CCN(c2ccc(F)cc2)CC1 (stereo unspecified) | . | . | . | . | . | .
CCCCC(CC)CNC(=O)C(Cc1ccccc1)NS(=O)(=O)c1ccc2c(c1)CCC(=O)N2 (stereo unspecified) | / | / | . | . | / | .
CCN(CC)C(=O)COc1ccc2oc(-c3ccco3)cc(=O)c2c1 | / | / | . | . | / | .
COc1ccc(C2C(C#N)=C(C)NC(C)=C2C(=O)OC(C)C)c(OC)c1 (stereo unspecified) | . | / | . | . | / | .
CC[n+]1c(/C=C(\C)SC)sc2ccccc21 | . | . | . | 65.0 | . | /
C/C(CC(=O)Nc1cccc(Cl)c1Cl)=N\NC(=O)c1ccccc1N | / | / | . | . | / | .
COc1ccc2cc(C(c3nnnn3C(C)(C)C)N3CCc4ccccc4C3)c(=O)[nH]c2c1 (stereo unspecified) | / | 3.5 | . | 99 | . | /
COc1ccc(OC)c(CCNC(=O)Cn2sc3nc(C)cc(C)c3c2=O)c1 | / | 1.9 | . | . | 1.9 | /
SMILES | INS promoter inh | bCat KO growth | p97 ATPase inh | Lmaj promast | PTEN del growth | ROMK primary
CCOC(=O)c1nnn(-c2nonc2N)c1CS(=O)(=O)c1ccccc1 | . | . | . | . | . | /
Cc1c(Cc2ccccc2)sc(NC(=O)/C=C/c2cccc3ccccc23)c1C(N)=O | / | . | . | . | . | /
CNC(=S)N/N=C/c1ccco1 | / | / | . | / | / | /
CC(NC(=O)c1ccc(Br)s1)c1ccncc1 (stereo unspecified) | / | / | . | . | / | /
CN(C)c1ccc(-n2cccc2/C=C/[N+](=O)[O-])cc1 | . | / | . | 97 | / | /
CCOc1cc(C)c(C(C)C)cc1S(=O)(=O)n1ccc(C)n1 | 82 | . | . | . | . | /
OCCCN1CCN(CCCOc2ccccc2-c2ccccc2)CC1 | . | . | . | 93 | . | .
CCOc1cc(/C=N/O)ccc1OS(=O)(=O)c1ccc(C)cc1 | . | . | . | . | . | .
COc1ccccc1NC(=O)c1coc(=O)c(Br)c1 | / | / | . | / | / | /
CCC(Oc1ccccc1)C(=O)Nc1ncc([N+](=O)[O-])s1 (stereo unspecified) | / | / | . | . | / | .
Cc1nn(-c2ccccn2)c2c1C(=O)CC(C)(C)C2Br (stereo unspecified) | / | / | . | / | / | /
CCCCCCCCOC(=O)/C=C/c1c(C)[nH]c(=O)[nH]c1=O | . | . | . | 93 | . | .
COCCSc1nc2sc3c(c2c(=O)n1-c1ccccc1)CCN(C)C3 | . | . | . | 100 | . | .
Cc1cc(C)cc(NC(=O)Cn2ncn3c(cc4ccccc43)c2=O)c1 | / | . | . | . | . | .
O=C(c1ccccc1)c1ccc2nc(-c3ccc(NC(=O)c4ccccc4F)cc3)[nH]c2c1 | . | . | . | 61 | . | /
COCc1cc(=O)[nH]c(Nc2nc3ccccc3o2)n1 | / | . | . | 99 | . | .
CCC(=O)c1ccc(SC(=O)N(C)C)cc1O | / | / | . | / | / | /
COC(=O)c1c(NC(=O)c2nc3ccccc3s2)sc2c1CC(C)(C)NC2(C)C | / | / | . | 87.3 | / | /
Cc1c(NC(=O)CN2C(=O)NC3(CCC(C)CC3)C2=O)c(=O)n(-c2ccccc2)n1C (stereo unspecified) | . | / | . | . | / | .
C/C(=N\OC(=O)c1ccc(Br)cc1)c1ccccn1 | . | . | . | 88 | . | /
C=CC(O)Cc1c(C)n[nH]c1C (stereo unspecified) | 77 | . | . | . | . | .
CSc1nc2ccccc2cc1/C=C(\C#N)c1ccccc1 | . | . | . | . | . | /
CN1CCN(C(=O)/C(=C/c2ccccc2)c2ccccc2)CC1 | . | . | . | . | . | /
Cn1cnnc1SCC(=O)c1c[nH]c2ccccc12 | . | . | . | . | . | .
COc1cccc(OCC(O)CN2CCC(CN3C(=O)c4cccc5cccc(c45)C3=O)CC2)c1 (stereo unspecified) | . | / | . | 87.4 | / | /
SMILES | INS promoter inh | bCat KO growth | p97 ATPase inh | Lmaj promast | PTEN del growth | ROMK primary
CCCC(=O)NC(c1ccc2c(c1)OCO2)c1cc(Cl)c2cccnc2c1O (stereo unspecified) | / | 4.1 | . | 99 | . | .
Cc1ccc2oc(Nc3nc(-c4ccccc4)cc(=O)[nH]3)nc2c1 | / | / | . | 98 | / | .
Cc1cc2nc(-c3ccc(SCC(=O)N4CCc5ccccc54)nc3)[nH]c2cc1C | / | 0.8 | . | 86 | 1.0 | .
CC1Cc2ccccc2N1CC(=O)NC(=O)NCc1ccco1 (stereo unspecified) | . | . | . | 97 | . | .
Cc1nc2ccccn2c1-c1csc(NCc2ccco2)n1 | . | . | . | . | . | /
CCOC(=O)C1CCN(C(=O)CCNC(=O)c2cc(OC)c(OC)c(OC)c2)CC1 | / | . | . | . | . | .
Cc1cc(N2CCCC2)ccc1/C=N/n1cnnc1 | . | . | . | 67 | . | .
Cc1ccc2nc(N/N=C/c3ccco3)cc(C)c2c1 | / | / | . | 61.8 | / | .

Source: PubChem (several laboratories)
